Only some compounds are listed: those with a hit (about 1.3% of all), similar ones and a draw of the others.
AmpC no deterg: inhibitors of E. coli AmpC beta-lactamase without detergent; AmpC nitrocefin hydrolysis, absorbance 480 nm, 0.0001% Triton; Potency, µM (series often up to 57.1 µM), most hits filed as inhibitors; hit rate 0.52% among 330,000; P00811; also: nearly all actives have a fitted effect of over 20% in size
Target sequence (P00811 whole entry, looked up): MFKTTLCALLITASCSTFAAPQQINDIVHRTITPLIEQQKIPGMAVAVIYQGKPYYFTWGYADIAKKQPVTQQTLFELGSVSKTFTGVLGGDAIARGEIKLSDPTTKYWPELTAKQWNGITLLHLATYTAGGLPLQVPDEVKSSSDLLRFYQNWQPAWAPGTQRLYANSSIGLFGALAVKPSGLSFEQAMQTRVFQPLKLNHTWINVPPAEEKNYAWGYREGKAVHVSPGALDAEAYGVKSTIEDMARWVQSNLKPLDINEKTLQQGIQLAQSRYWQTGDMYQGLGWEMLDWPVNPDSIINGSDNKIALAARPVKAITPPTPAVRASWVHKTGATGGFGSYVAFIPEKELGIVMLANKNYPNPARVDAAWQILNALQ
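20 mM phosphate pH 7.0 + 0.01% (detergent screen) or 0.0001% Triton X-100; 5.3 nM AmpC reagent; cpd preinc 15 min RT; nitrocefin (800 uM stock) to start; A480 q20 s × 4 min; Activity was normalised to no-enzyme and no-compound control wells.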
AmpC detergent: inhibitors of E. coli AmpC beta-lactamase with detergent; P00811; AmpC hydrolysis of nitrocefin, absorbance 480 nm, 0.01% Triton; Potency, µM (top dose mostly 114 µM), hits mostly inhibitors; hit rate 0.041% among 370,000; AID 485294; also: nearly all actives have a fitted effect of over 25% in size
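AmpC (5.3 nM in the dispensed reagent) in 20 mM phosphate pH 7.0 with 0.01% (detergent screen) or 0.0001% Triton X-100 was preincubated with compounds for 15 min at room temperature. Nitrocefin was then added from an 800 uM solution, and hydrolysis was followed at 480 nm.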
Giardia FBPA inh: blocks Giardia fructose-bisphosphate aldolase activity; A8B2U2; purified Giardia FBPA; Potency, µM (series often up to 59.6 µM), most hits filed as inhibitors; hit rate 0.71% among 290,000; AID 2451; also: nearly all actives have a fitted effect of over 55% in size
Target sequence (A8B2U2 whole entry, looked up): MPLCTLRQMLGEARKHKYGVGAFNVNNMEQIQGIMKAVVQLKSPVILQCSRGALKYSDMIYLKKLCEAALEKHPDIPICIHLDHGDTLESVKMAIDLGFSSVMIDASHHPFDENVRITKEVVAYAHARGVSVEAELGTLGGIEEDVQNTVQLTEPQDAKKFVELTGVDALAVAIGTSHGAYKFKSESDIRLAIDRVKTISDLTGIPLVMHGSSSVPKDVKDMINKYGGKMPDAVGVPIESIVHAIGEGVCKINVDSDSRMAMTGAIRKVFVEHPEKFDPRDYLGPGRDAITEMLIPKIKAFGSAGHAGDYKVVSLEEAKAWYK
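Giardia FBPA (40 nM reagent) was preincubated 10 min at RT with compound (up to 57.5 uM final), then substrate plus GAPDH/TPI/NAD/arsenate coupling system with diaphorase/resazurin was added; resorufin fluorescence (525/598 nm) was read after 20 min.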
LmPK inhibitor: LmPK (Leishmania mexicana) enzyme inhibition; purified LmPK, Kinase-Glo ATP luminescence, 1 h; Potency, µM (top dose mostly 57.5 µM), usual class: inhibitors; hit rate 0.37% among 290,000; AID 1721
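ATP generated from ADP (0.1 mM) and PEP (0.5 mM) by 0.1 nM LmPK over 1 h at room temperature (pH 7.2 imidazole buffer) was detected by coupled luciferase luminescence. Values were normalized to uninhibited and no-enzyme wells.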
AMA1 RON2 block: disrupts binding of P. falciparum AMA1 to RON2. hit rate 0.2% among 360,000. AID 720542. AlphaScreen AMA1-biotinylated RON2 peptide binding. Potency, µM (top dose mostly 58.2 µM), actives largely listed as inhibitors; also: nearly all actives have a fitted effect of over 45% in size
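AMA1 (3D7) with his tag at 25 nM final met compounds first, then biotinylated RON2 peptide at 25 nM; detection used donor plus acceptor beads, 10 µg/mL apiece, read by AlphaScreen after 30 min at room temperature.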
Hits are given with their value; [ ] = remark or other dose. Calls follow the shape of the dose curve; as a rule, active = well fitted curve in the direction sought with a large enough effect; inconclusive = small, poorly fitted or top-dose-only effect, or another doubt; inactive = no such curve, though single readings can be large; an effect the other way counts as inactive or inconclusive.

COc1ccc(C(=O)O/N=C(/C)c2cccs2)cc1 was read as AmpC no deterg inactive, AmpC detergent inactive, Giardia FBPA inh inactive, LmPK inhibitor 3.5µM and AMA1 RON2 block inactive.
COC(=O)[C@]12CCCCC=C1N(Cc1ccc3c(c1)OCO3)C(=O)[C@H](CC(=O)N1CCC(c3ccccc3)CC1)C2 was read as AMA1 RON2 block inactive.
For S=c1[nH]nc(-c2ccc(Cl)cc2)n1Cc1ccccc1 the results were AmpC no deterg inactive, AmpC detergent inactive, Giardia FBPA inh inactive, LmPK inhibitor 13µM and AMA1 RON2 block inactive.
For N=C1CCC(=N)c2c1c(O)c1ccccc1c2O the results were AmpC no deterg inactive, AmpC detergent inactive, Giardia FBPA inh 6.3µM, LmPK inhibitor inactive and AMA1 RON2 block 20µM.
Screening Cn1cccc1/C=N/n1c(-c2ccc(C(C)(C)C)cc2)n[nH]c1=S returned AmpC no deterg inactive, AmpC detergent inactive, LmPK inhibitor 20µM and AMA1 RON2 block inactive.
`Cc1ccc(NS(=O)(=O)c2cc(NC(=O)C(C)Oc3ccccc3)ccc2C)c(C)c1` (configuration not stated) gave AmpC no deterg inactive, AmpC detergent inconclusive, Giardia FBPA inh inactive, LmPK inhibitor inactive and AMA1 RON2 block inactive.
For CCOc1cc2[nH]c(=O)n(Cc3ccc(C(=O)N4CCN(c5ccccc5)CC4)cc3)c(=O)c2cc1OCC the results were AmpC detergent inactive.
OC[C@@H]1CN(Cc2ccncc2)C[C@H](n2cnc3c(NCc4ccncc4)ncnc32)O1 was read as AMA1 RON2 block inactive.
Screening Cc1cccc(C)c1NC(=O)C1c2ccccc2OCC(=O)N1CCc1ccccc1 (configuration not stated) returned AMA1 RON2 block inactive.
For CC(=O)N1CCc2cc(S(=O)(=O)NC(CC(C)C)C(=O)NCCc3ccc(C)cc3)ccc21 (configuration not stated) the results were AmpC detergent inactive.
Screening CSCC[C@H](NC(=O)[C@H](CO)NC(=O)[C@H](Cc1ccc(O)cc1)NC(=O)[C@@H](N)CO)C(=O)N[C@@H](CCC(=O)O)C(=O)N[C@@H](Cc1cnc[nH]1)C(=O)N[C@@H](Cc1ccccc1)C(=O)N[C@@H](CCCNC(=N)N)C(=O)N[C@@H](Cc1c[nH]c2ccccc12)C(=O)NCC(=O)N[C@@H](CCCCN)C(=O)N1CCC[C@H]1C(=O)N[C@H](C(=O)NCC(=O)N[C@@H](CCCCN)C(=O)N[C@@H](CCCCN)C(=O)N[C@@H](CCCNC(=N)N)C(=O)N[C@@H](CCCNC(=N)N)C(=O)N1CCC[C@H]1C(=O)N[C@H](C(=O)N[C@@H](CCCCN)C(=O)N[C@H](C(=O)N[C@@H](Cc1ccc(O)cc1)C(=O)N1CCC[C@H]1C(=O)O)C(C)C)C(C)C)C(C)C returned Giardia FBPA inh inactive.
`Clc1ccc(SCCOCCN2CCCCC2)cc1` gave AmpC no deterg inactive, AmpC detergent inactive, Giardia FBPA inh inactive, LmPK inhibitor inactive and AMA1 RON2 block inactive.
Screening c1ccc(-c2noc(-c3ccc4c(c3)OCO4)n2)cc1 returned AmpC no deterg inactive, AmpC detergent inactive, Giardia FBPA inh inactive, LmPK inhibitor 16µM and AMA1 RON2 block inactive.
Screening Cc1nc(S/C(=C\c2ccc(OCc3ccccc3Cl)cc2)C(=O)O)n[nH]1 returned AmpC no deterg inactive, AmpC detergent inactive, Giardia FBPA inh inactive, LmPK inhibitor inactive and AMA1 RON2 block inactive.
Screening Cc1ccc(C(=O)N/C(=C\c2ccc(-c3ccccc3[N+](=O)[O-])o2)C(=O)NCCN(C)C)cc1 returned AmpC no deterg inactive, AmpC detergent inactive, Giardia FBPA inh 5µM, LmPK inhibitor inactive and AMA1 RON2 block inactive.
`CC(O)CCCCCCC/C=C/C=C/C(N)=O` (configuration not stated) gave Giardia FBPA inh inactive[12.9 µM].
CC(C)S(=O)(=O)c1csc(C(=O)Nc2ccc(F)cc2)c1N was read as AmpC no deterg inactive, AmpC detergent inactive, Giardia FBPA inh inactive, LmPK inhibitor 14.1µM and AMA1 RON2 block inactive.
`COc1ccc(OC)c(-n2c(-c3cc(-c4ccccc4)n[nH]3)n[nH]c2=S)c1` gave AmpC no deterg inactive, AmpC detergent inconclusive, Giardia FBPA inh inactive, LmPK inhibitor 10µM and AMA1 RON2 block inactive.
Oc1ccc(C(=Nc2ccccc2)c2ccccc2)c(O)c1 was read as AMA1 RON2 block inactive.
For O=c1c(-c2c(O)cc(O)c3c(=O)cc(-c4ccc(O)cc4)oc23)c(-c2ccc(O)cc2)oc2cc(O)cc(O)c12 the results were AmpC no deterg 20µM, AmpC detergent inactive, Giardia FBPA inh inactive, LmPK inhibitor inactive and AMA1 RON2 block inactive.
Screening Cc1cc(C)c(C(=O)CSc2nc3ccccc3c(=O)[nH]2)cc1C returned AmpC no deterg 18µM, AmpC detergent inconclusive, Giardia FBPA inh inactive, LmPK inhibitor inactive and AMA1 RON2 block inactive.
`CC(=O)c1c(C)[nH]c(C(=O)OC(C)C(=O)Nc2cc(S(=O)(=O)N3CCCCC3)ccc2Cl)c1C` (configuration not stated) gave AmpC no deterg 7.9µM, AmpC detergent inactive, Giardia FBPA inh inactive, LmPK inhibitor inactive and AMA1 RON2 block inactive.
CC1CCCC(C)N1/N=C/c1ccc([N+](=O)[O-])cc1 (configuration not stated) was read as AmpC no deterg inactive, AmpC detergent inactive, Giardia FBPA inh inactive, LmPK inhibitor inactive and AMA1 RON2 block inconclusive.
For COC(=O)C1=C[C@@H](C(=O)OC)C2C3=C(C(=O)[C@]2(CC(C)C)NC(=O)c2ccccc2)[C@H](C)n2c(=O)n(C)c(=O)n2[C@@H]3C1 (some centres not stated) the results were Giardia FBPA inh inactive.
`O=C(O)c1cc2ccccc2c(Cc2cc3ccccc3c(C(=O)O)c2O)c1O` (tested in a mixture with another compound) gave Giardia FBPA inh inactive.
`COc1ccc(OC)c2sc(NC(=O)c3ccc(S(=O)(=O)N4CCOCC4)cc3)nc12` gave AmpC no deterg 7.1µM, AmpC detergent inconclusive, Giardia FBPA inh inactive, LmPK inhibitor inactive and AMA1 RON2 block inactive.
CN(Cc1ccccc1)C(=O)c1csc([C@@H]2O[C@H](CO)[C@H](O)[C@H](O)[C@H]2O)n1 was read as AMA1 RON2 block inactive.
Screening COc1ccc(S(=O)(=O)/N=C2/C=CC(=O)C(C)=C2C)cc1 returned AmpC no deterg inactive, AmpC detergent inactive, Giardia FBPA inh inconclusive, LmPK inhibitor inconclusive and AMA1 RON2 block inactive.
`C/C(=N/Nc1ccccc1[N+](=O)[O-])c1ccc([N+](=O)[O-])cc1` gave AmpC no deterg inactive, AmpC detergent inactive, Giardia FBPA inh inactive, LmPK inhibitor inactive and AMA1 RON2 block inactive.
`Cc1cc(NCCN)nc2ccccc12` gave AmpC no deterg inactive, AmpC detergent inactive, Giardia FBPA inh inactive, LmPK inhibitor inactive and AMA1 RON2 block inactive.
`C/C(=N\OC(=O)c1ccc(F)cc1)c1nccs1` gave AmpC no deterg inactive, AmpC detergent inactive, Giardia FBPA inh inactive, LmPK inhibitor inconclusive and AMA1 RON2 block inactive.
Cc1ccc(C2CC(c3ccc(C)cc3)n3nc(N)nc3N2)cc1 (configuration not stated) was read as AmpC no deterg 45µM, AmpC detergent inconclusive, Giardia FBPA inh inactive, LmPK inhibitor inactive and AMA1 RON2 block inactive.
Screening CC(NC(=O)Nc1ccc(Cl)cc1)c1ccc2c(c1)OCO2 (configuration not stated) returned AmpC no deterg 8.91µM, AmpC detergent inconclusive, Giardia FBPA inh inactive, LmPK inhibitor inactive and AMA1 RON2 block inactive.
CNCc1ccccc1Sc1cc(O)ccc1O was read as AmpC no deterg inactive, AmpC detergent inconclusive, Giardia FBPA inh inconclusive, LmPK inhibitor inconclusive and AMA1 RON2 block 11.2µM.
`COc1ccccc1OCc1ccc(C(=O)NC(C)(C)C)o1` gave AmpC no deterg inactive, AmpC detergent inactive, Giardia FBPA inh inactive, LmPK inhibitor inactive and AMA1 RON2 block inactive.

Source: PubChem (National Center for Advancing Translational Sciences (NCATS))
